Data taken from PubChem BioAssay AID1159580 (chemical genetic matrix, 2015).
In all, about 5,500 compounds went through this assay and about 2,000 (36%) were called active. Not shown: some 18% with an inconclusive outcome. No stated cut-off is given here; in the data, active means normalized growth mostly below about 0.91 (no sharp cut-off); inconclusive means no clear call, values can overlap the other calls; inactive means mostly above about 0.92. Some of the results follow.

Experiment: chemical genetic growth profiling, strain panel (AID 1159580);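 further: tested at 20 µM; growth read once vehicle control cultures reached saturation at 30 °C; 1 = growth at the plate median or of vehicle wells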
Details: S. cerevisiae deletion strains, growth OD

Measured: normalized growth

CC(C)(O)C#Cc1ccc(/C=N\Nc2c(Cl)cc(Cl)cc2Cl)cc1
inactive: locus YAR019C, strain CDC15, stronger effect = lower value 0.982 | locus YBL105C, strain PKC1, stronger effect = lower value 0.982 | locus YBR135W, strain CKS1, stronger effect = lower value 0.962 | locus YBR136W, strain MEC1, stronger effect = lower value 0.979 | locus YBR160W, strain CDC28, stronger effect = lower value 0.969 | locus YDL017W, strain CDC7, stronger effect = lower value 0.982 | locus YDL028C, strain MPS1, stronger effect = lower value 0.973 | locus YDL101C, strain DUN1, stronger effect = lower value 0.986 | locus YDL108W, strain KIN28, stronger effect = lower value 0.968 | locus YDL132W, strain cdc53, stronger effect = lower value 0.969 | locus YDL214C, strain PRR2, stronger effect = lower value 0.881 | locus YDR052C, strain DBF4, stronger effect = lower value 0.978 | locus YDR054C, strain cdc34, stronger effect = lower value 0.963 | locus YDR226W, strain ADK1, stronger effect = lower value 0.978 | locus YDR477W, strain SNF1, stronger effect = lower value 0.773 | locus YER123W, strain YCK3, stronger effect = lower value 0.86 | locus YER133W, strain GLC7, stronger effect = lower value 0.862 | locus YFL009W, strain cdc4, stronger effect = lower value 0.975 | locus YFL029C, strain CAK1, stronger effect = lower value 0.973 | locus YFR003C, strain YPI1, stronger effect = lower value 0.978 | locus YFR019W, strain FAB1, stronger effect = lower value 0.848 | locus YFR028C, strain CDC14, stronger effect = lower value 0.976 | locus YGR040W, strain KSS1, stronger effect = lower value 0.833 | locus YGR052W, strain FMP48, stronger effect = lower value 0.769 | locus YGR092W, strain DBF2, stronger effect = lower value 0.746 | locus YHR079C, strain IRE1, stronger effect = lower value 0.668 | locus YHR205W, strain SCH9, stronger effect = lower value 0.832 | locus YIL147C, strain SLN1, stronger effect = lower value 0.973 | locus YJL157C, strain FAR1, stronger effect = lower value 0.886 | locus YJR016C, strain ILV3, stronger effect = lower value 0.973 | locus YJR066W, strain TOR1 (second series), stronger effect = lower value 0.86 | locus YJR066W, strain TOR1, stronger effect = lower value 0.728 | locus YKL048C, strain ELM1, stronger effect = lower value 0.93 | locus YKL067W, strain YNK1, stronger effect = lower value 0.893 | locus YKL101W, strain HSL1, stronger effect = lower value 0.765 | locus YKL193C, strain SDS22, stronger effect = lower value 0.974 | locus YKL203C, strain TOR2, stronger effect = lower value 0.838 | locus YML070W, strain DAK1, stronger effect = lower value 0.707 | locus YMR001C, strain CDC5, stronger effect = lower value 0.974 | locus YMR205C, strain PFK2 (second series), stronger effect = lower value 0.925 | locus YMR277W, strain FCP1, stronger effect = lower value 0.971 | locus YNL006W, strain LST8, stronger effect = lower value 0.984 | locus YNL020C, strain ARK1, stronger effect = lower value 0.758 | locus YNL161W, strain CBK1, stronger effect = lower value 0.98 | locus YNL183C, strain NPR1, stronger effect = lower value 0.728 | locus YNL207W, strain RIO2, stronger effect = lower value 0.981 | locus YNL222W, strain SSU72, stronger effect = lower value 0.979 | locus YNL307C, strain MCK1 (second series), stronger effect = lower value 0.768 | locus YOL078W, strain AVO1, stronger effect = lower value 0.978 | locus YOL136C, strain PFK27, stronger effect = lower value 0.904 | locus YOR061W, strain CKA2, stronger effect = lower value 0.73 | locus YOR119C, strain RIO1, stronger effect = lower value 1.03 | locus YOR231W, strain MKK1, stronger effect = lower value 0.708 | locus YOR329C, strain SCD5, stronger effect = lower value 0.983 | locus YPL031C, strain PHO85, stronger effect = lower value 0.709 | locus YPL153C, strain RAD53, stronger effect = lower value 0.85 | locus YPL204W, strain HRR25, stronger effect = lower value 0.839 | locus YPL209C, strain IPL1, stronger effect = lower value 0.979 | locus YPR025C, strain CCL1, stronger effect = lower value 0.972 | locus YPR106W, strain ISR1, stronger effect = lower value 0.977 | locus YPR111W, strain DBF20, stronger effect = lower value 0.962 | strain NNK1, stronger effect = lower value 0.972 | strain TSCII, stronger effect = lower value 0.977
active: locus YHR030C, strain SLT2, stronger effect = lower value 0.354 | locus YHR082C, strain KSP1, stronger effect = lower value 0.591 | locus YJL095W, strain BCK1, stronger effect = lower value 0.341 | locus YLR113W, strain HOG1, stronger effect = lower value 0.574 | locus YPL256C, strain CLN2, stronger effect = lower value 0.766
